From the supplement of paper PMC8975748
Counter-ions that a name gives are not always drawn. ± gives the standard deviation of the averaged measurements.

Tests used:
[1] = tested on: Saccharomyces cerevisiae BY4741 SeMeCo community; assay: mean cell size (pixel area) (pixels); higher = larger cells; conditions: 10 µM; 24 h; SM minimal medium
Summary of the method: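 In this assay, mean cell pixel area per well was obtained from automated confocal images of paraformaldehyde-fixed yeast analysed in Harmony. The cells were a Saccharomyces cerevisiae BY4741 community with four plasmids, each complementing one auxotrophy and carrying a fluorescent marker, grown for 24 h in SM medium with drug at a final 10 µM in 384-well plates. Values are averaged across 3 replicates. Same SeMeCo high-content imaging drug screen: Selleck FDA-approved drugs at 10 µM, 24 h in SM medium, 384-well plates, 3 replicates.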

[2] = tested on: Saccharomyces cerevisiae BY4741 SeMeCo community; assay: z-score of prototroph abundance vs DMSO median; higher = larger share of this subpopulation than in DMSO controls; conditions: 10 µM; 24 h; SM minimal medium; subpopulation (auxotrophy): Prototroph
Summary of the method: (§1)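 Cells of a Saccharomyces cerevisiae BY4741 community, carrying four plasmids that each restored one auxotrophy and encoded a distinct fluorescent protein, were pre-grown overnight to OD600 1.0 and diluted to 0.3. A 70 µl volume was added to 384-well plates acoustically predosed with library drugs (10 µM final) and grown 24 h in minimal SM medium. After paraformaldehyde fixation, automated confocal microscopy was used, with single-auxotroph fluorescent strains for thresholds and autofluorescence correction. The abundance of each subpopulation was scored as a z-score against the vehicle-well median.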

[3] = tested on: Saccharomyces cerevisiae BY4741 SeMeCo community; assay: z-score of subpopulation abundance vs DMSO median, subpopulation auxotrophic for M; higher = larger share of this subpopulation than in DMSO controls; conditions: 10 µM; 24 h; SM minimal medium; subpopulation (auxotrophy): M
Summary of the method: as §1

[4] = tested on: Saccharomyces cerevisiae BY4741 SeMeCo community; assay: z-score of subpopulation abundance vs DMSO median, subpopulation auxotrophic for L; higher = larger share of this subpopulation than in DMSO controls; conditions: 10 µM; 24 h; SM minimal medium; subpopulation (auxotrophy): L
Summary of the method: as §1

[5] = tested on: Saccharomyces cerevisiae BY4741 SeMeCo community; assay: z-score of subpopulation abundance vs DMSO median, subpopulation auxotrophic for U; higher = larger share of this subpopulation than in DMSO controls; conditions: 10 µM; 24 h; SM minimal medium; subpopulation (auxotrophy): U
Summary of the method: as §1

[6] = tested on: Saccharomyces cerevisiae BY4741 SeMeCo community; assay: z-score of subpopulation abundance vs DMSO median, subpopulation auxotrophic for H; higher = larger share of this subpopulation than in DMSO controls; conditions: 10 µM; 24 h; SM minimal medium; subpopulation (auxotrophy): H
Summary of the method: as §1

[7] = tested on: Saccharomyces cerevisiae BY4741 SeMeCo community; assay: z-score of subpopulation abundance vs DMSO median, subpopulation auxotrophic for LU; higher = larger share of this subpopulation than in DMSO controls; conditions: 10 µM; 24 h; SM minimal medium; subpopulation (auxotrophy): LU
Summary of the method: as §1

[8] = tested on: Saccharomyces cerevisiae BY4741 SeMeCo community; assay: z-score of subpopulation abundance vs DMSO median, subpopulation auxotrophic for LM; higher = larger share of this subpopulation than in DMSO controls; conditions: 10 µM; 24 h; SM minimal medium; subpopulation (auxotrophy): LM
Summary of the method: as §1

[9] = tested on: Saccharomyces cerevisiae BY4741 SeMeCo community; assay: z-score of subpopulation abundance vs DMSO median, subpopulation auxotrophic for HM; higher = larger share of this subpopulation than in DMSO controls; conditions: 10 µM; 24 h; SM minimal medium; subpopulation (auxotrophy): HM
Summary of the method: as §1

[10] = tested on: Saccharomyces cerevisiae BY4741 SeMeCo community; assay: z-score of subpopulation abundance vs DMSO median, subpopulation auxotrophic for HU; higher = larger share of this subpopulation than in DMSO controls; conditions: 10 µM; 24 h; SM minimal medium; subpopulation (auxotrophy): HU
Summary of the method: as §1

[11] = tested on: Saccharomyces cerevisiae BY4741 SeMeCo community; assay: z-score of subpopulation abundance vs DMSO median, subpopulation auxotrophic for UM; higher = larger share of this subpopulation than in DMSO controls; conditions: 10 µM; 24 h; SM minimal medium; subpopulation (auxotrophy): UM
Summary of the method: as §1

[12] = tested on: Saccharomyces cerevisiae BY4741 SeMeCo community; assay: z-score of subpopulation abundance vs DMSO median, subpopulation auxotrophic for HL; higher = larger share of this subpopulation than in DMSO controls; conditions: 10 µM; 24 h; SM minimal medium; subpopulation (auxotrophy): HL
Summary of the method: as §1

[13] = tested on: Saccharomyces cerevisiae BY4741 SeMeCo community; assay: z-score of subpopulation abundance vs DMSO median, subpopulation auxotrophic for HLU; higher = larger share of this subpopulation than in DMSO controls; conditions: 10 µM; 24 h; SM minimal medium; subpopulation (auxotrophy): HLU
Summary of the method: as §1

[14] = tested on: Saccharomyces cerevisiae BY4741 SeMeCo community; assay: z-score of subpopulation abundance vs DMSO median, subpopulation auxotrophic for HLM; higher = larger share of this subpopulation than in DMSO controls; conditions: 10 µM; 24 h; SM minimal medium; subpopulation (auxotrophy): HLM
Summary of the method: as §1

[15] = tested on: Saccharomyces cerevisiae BY4741 SeMeCo community; assay: z-score of subpopulation abundance vs DMSO median, subpopulation auxotrophic for HUM; higher = larger share of this subpopulation than in DMSO controls; conditions: 10 µM; 24 h; SM minimal medium; subpopulation (auxotrophy): HUM
Summary of the method: as §1

[16] = tested on: Saccharomyces cerevisiae BY4741 SeMeCo community; assay: z-score of subpopulation abundance vs DMSO median, subpopulation auxotrophic for LUM; higher = larger share of this subpopulation than in DMSO controls; conditions: 10 µM; 24 h; SM minimal medium; subpopulation (auxotrophy): LUM
Summary of the method: as §1

[17] = tested on: Saccharomyces cerevisiae BY4741 SeMeCo community; assay: z-score of subpopulation abundance vs DMSO median, subpopulation auxotrophic for HLUM; higher = larger share of this subpopulation than in DMSO controls; conditions: 10 µM; 24 h; SM minimal medium; subpopulation (auxotrophy): HLUM
Summary of the method: as §1

SMILES	mean cell size [1]	z-score of prototroph abundance [2]	z-score of subpopulation abundance [3]	z-score of subpopulation abundance [4]	z-score of subpopulation abundance [5]	z-score of subpopulation abundance [6]	z-score of subpopulation abundance [7]	z-score of subpopulation abundance [8]	z-score of subpopulation abundance [9]	z-score of subpopulation abundance [10]	z-score of subpopulation abundance [11]	z-score of subpopulation abundance [12]	z-score of subpopulation abundance [13]	z-score of subpopulation abundance [14]	z-score of subpopulation abundance [15]	z-score of subpopulation abundance [16]	z-score of subpopulation abundance [17]
C#C[C@]1(O)CC[C@H]2[C@@H]3CCC4=CC(=O)CC[C@@H]4[C@H]3CC[C@@]21CC [Levonorgestrel]	12.4 ± 0.16	0.69	-0.18	-0.24	0.3	-0.72	-0.04	-0.89	-0.99	-0.13	-0.13	-0.95	0.05	-0.96	-0.08	-0.68	-0.86
C[C@@H](O)[C@H]1C(=O)N2C(C(=O)O)=C(SCCNC=N)C[C@H]12 [Imipenem]	12.26 ± 0.071	-0.79	0.92	-1.04	0.59	0.19	-0.16	0.19	0.44	-0.46	1.18	-0.18	-0.62	0.25	0.59	0.35	-0.14
Cc1ncc([N+](=O)[O-])n1CC(O)CCl (configuration not stated) [Ornidazole]	12.5 ± 0.26	0.34	1.05	0	-0.47	-0.77	-0.8	0.41	0.34	-0.37	–	0.53	-0.38	-0.03	0.44	-0.87	0.77
CCS(=O)(=O)CCn1c([N+](=O)[O-])cnc1C [Tinidazole]	12.26 ± 0.046	0.58	-0.75	0.1	0.56	-1.03	0.29	0.29	-1.1	-0.4	-0.43	-0.55	0.09	-1.15	-0.47	-0.2	-0.4
COc1ccc2[nH]c([S+]([O-])Cc3ncc(C)c(OC)c3C)nc2c1 (configuration not stated) [Omeprazole Sodium]	12.1 ± 0.19	0.8	-0.71	0.3	-1.22	1.92	-0.12	-0.57	-0.21	-0.78	-1.63	–	0.43	-0.14	-0.81	-0.98	-0.1
Cn1nnc(-c2ccc(-c3ccc(N4C[C@H](COP(=O)(O)O)OC4=O)cc3F)cn2)n1 [Tedizolid Phosphate]	12.5 ± 0.29	1.14	-0.15	-1.36	0.63	-0.61	-0.94	-2.14	-0.87	-0.46	-0.77	–	-0.8	-0.8	-0.98	-1.05	-0.73
CCN(CC)CCNC(=O)c1cc(Cl)c(N)cc1OC [Metoclopramide HCl]	12.4 ± 0.31	0.83	1.12	-0.18	-1.06	-1.04	-1.25	0.33	1.14	-0.72	-1.49	0.1	-0.43	-0.58	-1.06	-0.48	-0.49
COc1cc2c(cc1OC)[C@@H]1Cc3ccc(OC)c(OC)c3CN1CC2 [Rotundine]	12.5 ± 0.15	–	0.07	-0.28	0.7	–	0.16	-0.15	-0.02	0.17	-0.01	0.52	0.67	-0.41	0.14	-0.04	0.13
CC1(C)S[C@@H]2[C@H](NC(=O)[C@H](C(=O)O)c3ccsc3)C(=O)N2[C@H]1C(=O)O [Ticarcillin sodium]	12.4 ± 0.22	-0.89	1.32	2.72	-0.93	0.6	1.74	2.06	0.42	-0.4	-0.45	2.48	1.46	1.43	0.83	1.35	1.75
O=C(O)c1cccnc1Nc1cccc(C(F)(F)F)c1 [Niflumic acid]	12.9 ± 0.17	–	0.7	-0.68	0.51	–	0.28	-0.15	-0.03	-0.46	-0.28	-0.39	-0.64	0.59	-0.49	0.4	-0.43
CC[C@@H]([C@H](C)O)n1ncn(-c2ccc(N3CCN(c4ccc(OC[C@@H]5CO[C@@](Cn6cncn6)(c6ccc(F)cc6F)C5)cc4)CC3)cc2)c1=O [Posaconazole]	12.34 ± 0.068	-11.6	-1.66	-0.49	0.25	16.6	3.33	4.46	11.5	16.4	10.8	–	14.4	14.9	11.8	7.85	12.3
CCCCCCCN(CC)CCCC(O)c1ccc(NS(C)(=O)=O)cc1 (configuration not stated) [Ibutilide Fumarate]	12.5 ± 0.2	0.2	-0.42	-0.88	0.93	0.34	0.14	-0.88	0.11	0.97	0.25	-0.89	-0.63	-0.14	0.49	0.19	-0.72
C=CCc1ccc(O)c(-c2ccc(O)c(CC=C)c2)c1 [Honokiol]	12.6 ± 0.22	–	-0.54	-0.29	-1.32	-1.34	-1.84	-0.63	-0.9	-1.64	-1.43	-0.44	-1.04	-0.37	-1.19	-1.08	-0.84
